Here are results for 40 molecules from PubChem BioAssay (NCI).

Compounds without any hit were thinned out: in the full panel of roughly 83,000, 20% have a hit.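 Results are percent growth after 48 hours of single-concentration exposure. 100 means growth as in untreated cells, lower positive values show inhibition; negative values down to -100 show cell death.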 Calls of active or inactive are those of the source.

The test system of the assay is CCRF-CEM leukemia. The experiment in a line: NCI-60 one-dose screen, 48 h (100 = growth as untreated, 0 = no growth, -100 = all killed). The following applies: 10 µM. The method, then: Growth inhibition of the CCRF-CEM human tumor cell line is measured as a screen for anti-cancer activity. Cells are grown in 96 well plates and exposed to the test compound for 48 hours. Compounds are tested at a single concentration, which is 10^-5 M for most compounds. The reported endpoint is percent growth (GI% or GIPRCNT), where numbers from 0 - 100% represent growth inhibition, and numbers from -100% - 0 represent cell death. For example, a value of 40 represents 60% growth inhibition. A value of 0 means no net growth occurred over the course of the experiment. A value of -40 indicates 40% of cells at the beginning of the experiment died by the end of the experiment. A value of -100 means all cells are dead at the end of the experiment.
NCI-60 Human Tumor Cell Lines Screen was performed using the standard one-dose NCI protocol, which is described in more detail at https://dtp.cancer.gov/discovery_development/nci-60/default.htm.
Compounds with GIPRCNT values below 10 were considered active. Activity score was based on GIPRCNT using the following formula: […]
Score is 0 for GIPRCNT values of 100 or above, 50 for GIPRCNT values of 0, and 100 for GIPRCNT values of -100.
Turning to `COc1ccc(-c2nn(-c3cccc(Cl)c3)cc2-c2cc(-c3cccs3)[nH]c(=S)n2)cc1`, the growth was 39.5% (inactive). For the molecule `COc1ccc(NC(=O)C2CC3C=CC2C3)c([N+](=O)[O-])c1` (stereo not given), the growth was 95.6% (inactive). For the molecule `OC(CCN1CCCC1)(c1ccccc1)C1CCCCC1` (stereo not given), the growth is 98.2% (inactive). `COc1ccc2cc(-c3nc4ccccc4s3)c(Cl)nc2c1OC`: the growth was 104% (inactive). For `CC(C)C1=C(O)C2=C(C(=O)C1=O)[C@@]1(C)CCCC(C)(C)[C@@H]1CC2` the value was 41.5% (inactive); for `COc1cc(-c2ccc(N=Nc3ccc4c(S(=O)(=O)O)ccc(N)c4c3O)c(OC)c2)ccc1N=Nc1ccc2c(S(=O)(=O)O)ccc(N)c2c1O`, 105% (inactive). For the molecule `O=[N+]([O-])c1ccc(/C(=C/c2ccccc2)[n+]2ccccc2)cc1`, the growth is 89.9% (inactive). On to `COc1cc(C)ccc1Oc1nc(Nc2ccc(N3CCOCC3)cc2)ncc1NC(=O)Nc1cc(C(F)(F)F)cc(C(F)(F)F)c1`, for which the growth is 41.9% (inactive). Regarding `O=c1[nH]c(=O)n(C2C[C@H](O)[C@@H](CO)O2)cc1C(F)(F)F` (stereo not given in full), the growth is 95% (inactive). In the case of `O=C(CCCCC(=O)Oc1c(Cl)cc(Cl)cc1[N+](=O)[O-])Oc1c(Cl)cc(Cl)cc1[N+](=O)[O-]`, the growth was 73.6% (inactive). Turning to `OC(CNc1ccnc2cc(Cl)ccc12)CNC1CCCCC1` (stereo not given), the growth was 80.5% (inactive). For the molecule `CCN1C(=O)CC(SC2CC(=O)N(CC)C2=O)C1=O` (stereo not given), the growth was 94.1% (inactive). On to `CCN(CC)CCOc1cccc2c1C(=O)c1ccccc1C2=O`, for which the growth was 92.6% (inactive). Take `O=[N+]([O-])c1ccc2ncccc2c1Cl`: the growth is 12.3% (inactive). Turning to `Cc1cc(Cl)ccc1Nc1nc(C(F)(F)F)ccc1C(=O)N/N=C/c1cccc(O)c1`, the growth is 4.04% (active). For the molecule `O=[N+]([O-])c1ccc(NCSc2ccc(Cl)cc2)cc1`, the growth was 50.4% (inactive).

Consider `COc1ccc(C(=O)N/N=C/c2cc(C(F)(F)F)ccc2Cl)cc1`, for which the growth is 103% (inactive). Regarding `CC(=O)O[C@@]12CO[C@@H]1C[C@H](O)[C@@]1(C)C(=O)[C@H](O)C3=C(C)[C@@H](OC(=O)[C@H](O)[C@@H](NC(=O)OC(C)(C)C)c4ccccc4)C[C@@](O)([C@@H](OC(=O)c4ccccc4)C12)C3(C)C` (stereo not given in full), the growth is 29.9% (inactive). In the case of `O=C(Nc1ccc2c(O)cc(S(=O)(=O)O)cc2c1)c1ccc([N+](=O)[O-])cc1`, the growth was 88.5% (inactive).

Turning to `O=C(N/N=C/c1ccc(Cl)cc1)c1ccc(Cc2n[nH]c(=O)c3cccnc23)cc1`, the growth is 107% (inactive). On to `Cc1cc(CCNC=O)c(C)c2c1sc1ccccc12`, for which the growth is 84% (inactive). Turning to `Cc1ccc(NC(=S)NNC(=S)Nc2ccc(C)cc2)cc1`, the growth is 43.9% (inactive). Consider `CC(=O)Nc1ccc(S(=O)(=O)N/N=C(\C)c2ccc(C)cc2C)cc1`, for which the growth was 103% (inactive). On to `CCn1cc(C(=O)O)c(=O)c2cc(F)c(N3CCNCC3)cc21`, for which the growth was 102% (inactive). `CCN(CC)CCCC(C)N=C(C1=C(C(=NC(C)CCCN(CC)CC)c2cccc(OC)c2)C(=O)NC1=O)c1cccc(OC)c1` (stereo not given): the growth is -21.4% (active). Consider `CCOC(=O)c1cocc1C(=O)O`, for which the growth was 74.1% (inactive). In the case of `COc1ccc(CCN2CCC(Nc3nc4ccccc4n3Cc3ccc(F)cc3)CC2)cc1`, the growth was -13.6% (active). For the molecule `CC(=O)Nc1ccc(S(=O)(=O)c2ccnc3cc(Cl)ccc23)cc1`, the growth was 52.9% (inactive). In the case of `C[C@H]1[C@H](OC(=O)CCC(=O)O)O[C@@H]2O[C@]3(C)CC[C@H]4[C@H](C)CC[C@@H]1[C@@]24OO3`, the growth is 39.7% (inactive). Turning to `COc1ccc(-c2nn(-c3cccc(Cl)c3)cc2-c2c(C#N)c(=O)n3[nH]c(-c4ccccc4)nc3c2C#N)cc1`, the growth was 74.4% (inactive). For `O=C(Nc1nc(-c2ccccc2)nc2c1sc(=S)n2-c1ccccc1)C(F)(F)F`, the growth is 80.8% (inactive).

Regarding `C=C(NC(=O)C(=C)NC(=O)c1csc(C2=NC3c4csc(n4)C4NC(=O)c5csc(n5)C(C(C)(O)C(C)O)NC(=O)C5CSC(=N5)C(=CC)NC(=O)C(C(C)O)NC(=O)c5csc(n5)C3(CC2)NC(=O)C(C)NC(=O)C(=C)NC(=O)C(C)NC(=O)C(C(C)CC)NC2C=Cc3c(C(C)O)cc(nc3C2O)C(=O)OC4C)n1)C(N)=O` (stereo not given), the growth is -10.1% (active). `C#CC(C)(O)[C@@H]1C[C@H](CC(=O)O)C1(C)C` (stereo not given in full): the growth was 137% (inactive). The value for `Cc1cc(C(C#N)c2ccc(Cl)cc2)c(Cl)cc1NC(=O)c1cc(I)cc(I)c1O` (stereo not given) was 19.1% (inactive). The value for `CCOC(=O)c1cc(C(=O)c2ccc(Cl)cc2)n2ccc(-c3cc[n+](CC(=O)c4ccc(OC)cc4)cc3)cc12` was -3.14% (active); that for `CCc1cc(Cl)c(OC)c(C(=O)NCC2CCCN2CC)c1O` (stereo not given) was 96% (inactive). With `NS(=O)(=O)Oc1ccc(-c2ccc3sccc3c2)cc1`, the growth is 108% (inactive). With `C[N+]1(CCCCC[N+]2(C)CCCC2)CCCC1`, the growth was 67.5% (inactive). As to `O=C(CSc1nnc(-c2cccnc2SCc2ccccc2)o1)Nc1nc(Cl)cc(Cl)n1`, the growth is 101% (inactive). On to `Cc1c2cnccc2c(C)c2c1oc1ccccc12`, for which the growth is 62.8% (inactive).
